Test results as given in PubChem BioAssay (Tox21).
Results filed as inconclusive are left out. Calls of active or inactive are those of the source. Unless noted, the call rests on the fitted dose curve; in most records, active means well fitted curve in the direction sought with a large enough effect in the repeat runs; inconclusive means weak or mixed curves; inactive means no such curve, though single readings can be large; an effect the other way counts as inactive or inconclusive.

Experiments:
[1] = target: Peroxisome proliferator-activated receptor delta (Homo sapiens) (UniProt Q03181); assay: qHTS assay to identify small molecule agonists of the peroxisome proliferator-activated receptor delta (PPARd) signaling pathway (AID 743212; calls by dose curve)
How it was run: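 Cells expressing a UAS-driven beta-lactamase reporter (PPARd-bla HEK293H) were given test compounds after a 5 h settle and kept at 37 C. Reporter activity was then measured as FRET fluorescence using LiveBLAzer B/G substrate.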

[2] = qHTS assay to identify small molecule antagonists of the peroxisome proliferator-activated receptor delta (PPARd) signaling pathway - cell viability counter screen (AID 743213); further: nearly all actives have a fitted effect of over 50% in size
How it was run: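 In this counter screen, HEK293H cells carrying a UAS-beta-lactamase reporter are co-treated with test compounds and 300 nM L165041 (final) for 17 h at 37 C; cell viability is quantified by CellTiter-Glo luminescence.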

[3] = target: Bile acid receptor (Homo sapiens) (UniProt Q96RI1); assay: qHTS assay to identify small molecule antagonists of the farnesoid-X-receptor (FXR) signaling pathway (AID 743217; active means well fitted inhibition curve with a large enough effect in the signal ratio in the repeat runs, not every such curve was filed as active; the % refers to the signal ratio)
How it was run: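 Quantitative HTS, beta-lactamase reporter format: FXR-UAS-bla HEK 293T cells co-treated 16 h at 37 °C with compounds and 50 uM final chenodeoxycholic acid, then read by B/G FRET fluorescence.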

[4] = qHTS assay to identify small molecule agonists of the farnesoid-X-receptor (FXR) signaling pathway - cell viability counter screen (AID 743218); further: nearly all actives have a fitted effect of over 45% in size
How it was run: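 Same-well cytotoxicity check on FXR-UAS-bla HEK 293T cells: 5 h attachment, 16 h compound at 37 C, CellTiter-Glo luminescence read at room temperature after 30 min.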

[5] = target: Bile acid receptor (Homo sapiens) (UniProt Q96RI1); assay: qHTS assay to identify small molecule agonists of the farnesoid-X-receptor (FXR) signaling pathway (AID 743220; active means well fitted activation curve with a large enough effect in the signal ratio in the repeat runs, not every such curve was filed as active; the % refers to the signal ratio)
How it was run: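 FXR-UAS-bla HEK 293T cells carrying a UAS-driven beta-lactamase reporter were plated for 5 h at 37C/5% CO2, then exposed to DMSO-dissolved Tox21 10K compounds for 16 h at 37C. A LiveBLAzer B/G FRET substrate was loaded for 2 h at room temperature before fluorescence reading.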

[6] = qHTS assay to identify small molecule antagonists of the farnesoid-X-receptor (FXR) signaling pathway - cell viability counter screen (AID 743221; active means well fitted cell-killing curve with a large enough effect in the repeat runs, not every such curve was filed as active; further: nearly all actives have a fitted effect of over 50% in size)
How it was run: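 After a 5 h settling period, FXR-bla HEK 293T cells receive compound and chenodeoxycholic acid (50 uM final) and incubate 16 h at 37 C; CellTiter-Glo luminescence, read after 30 min at room temperature, reports cell viability.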

[7] = target: Vitamin D3 receptor (Homo sapiens) (UniProt P11473); assay: qHTS assay to identify small molecule agonists of the vitamin D receptor (VDR) signaling pathway (AID 743222; calls by dose curve)
How it was run: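 Using LiveBLAzer B/G FRET detection, agonism was scored in VDR-bla cells exposed overnight (16 h, 37C) to DMSO-dissolved compounds; substrate incubation was 2 h at room temperature.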

[8] = qHTS assay to identify small molecule agonists of the vitamin D receptor (VDR) signaling pathway - cell viability counter screen (AID 743224); further: series mostly up to about 63 µM; nearly all actives have a fitted effect of over 50% in size
How it was run: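 Counter screen for cytotoxicity: VDR-bla cells at 2,000 cells/well, 16 h compound exposure, then CellTiter-Glo luminescence after the beta-lactamase measurement.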

[9] = target: Peroxisome proliferator-activated receptor delta (Homo sapiens) (UniProt Q03181); assay: qHTS assay to identify small molecule antagonists of the peroxisome proliferator-activated receptor delta (PPARd) signaling pathway (AID 743215; active means well fitted inhibition curve with a large enough effect in the signal ratio in the repeat runs, not every such curve was filed as active; the % refers to the signal ratio;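 further: cells stimulated with agonist L165041 at 300 nM final during compound exposure; series mostly up to about 62 µM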)
How it was run: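 Screen format: qHTS, antagonist mode. HEK293H PPARd-bla cells received compound and 300 nM L165041 (final), 17 h, 37 C. Beta-lactamase detected via FRET substrate fluorescence, 2 h, room temperature.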

[10] = target: Vitamin D3 receptor (Homo sapiens) (UniProt P11473); assay: qHTS assay to identify small molecule antagonists of the vitamin D receptor (VDR) signaling pathway (AID 743223; active means well fitted inhibition curve with a large enough effect in the signal ratio in the repeat runs, not every such curve was filed as active; the % refers to the signal ratio)
How it was run: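 Reporter line VDR-bla; stimulus 1alpha,25-(OH)2 vitamin D3, 3 nM final; compound co-addition, 16 h 37C/5% CO2; LiveBLAzer B/G substrate 2 h RT; fluorescence intensity.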

Measured: Potency

Bile acid receptor (Homo sapiens), sequence (Q96RI1 whole entry, looked up): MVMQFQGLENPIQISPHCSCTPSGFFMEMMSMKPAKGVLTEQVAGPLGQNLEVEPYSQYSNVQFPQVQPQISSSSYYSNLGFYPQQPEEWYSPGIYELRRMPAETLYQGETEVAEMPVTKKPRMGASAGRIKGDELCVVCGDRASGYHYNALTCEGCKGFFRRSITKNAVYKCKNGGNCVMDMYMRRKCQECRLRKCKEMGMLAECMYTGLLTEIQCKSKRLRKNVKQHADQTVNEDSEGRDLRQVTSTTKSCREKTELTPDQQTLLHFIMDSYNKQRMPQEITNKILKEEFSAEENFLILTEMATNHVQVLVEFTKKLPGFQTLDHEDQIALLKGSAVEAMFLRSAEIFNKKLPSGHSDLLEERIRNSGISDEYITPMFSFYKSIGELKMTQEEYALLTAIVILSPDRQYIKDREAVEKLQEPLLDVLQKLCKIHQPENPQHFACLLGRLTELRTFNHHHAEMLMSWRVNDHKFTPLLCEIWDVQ
Peroxisome proliferator-activated receptor delta (Homo sapiens), sequence (Q03181 whole entry, looked up): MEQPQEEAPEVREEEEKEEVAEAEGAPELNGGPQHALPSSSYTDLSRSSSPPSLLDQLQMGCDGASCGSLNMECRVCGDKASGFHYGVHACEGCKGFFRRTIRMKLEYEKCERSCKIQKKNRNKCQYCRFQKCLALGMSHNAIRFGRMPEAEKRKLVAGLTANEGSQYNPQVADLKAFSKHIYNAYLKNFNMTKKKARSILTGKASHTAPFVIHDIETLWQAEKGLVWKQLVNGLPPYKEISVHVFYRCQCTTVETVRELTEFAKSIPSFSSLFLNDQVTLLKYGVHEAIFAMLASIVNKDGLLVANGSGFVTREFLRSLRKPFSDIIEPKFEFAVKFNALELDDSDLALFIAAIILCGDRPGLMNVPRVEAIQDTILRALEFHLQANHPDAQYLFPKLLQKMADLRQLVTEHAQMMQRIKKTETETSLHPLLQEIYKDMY
Vitamin D3 receptor (Homo sapiens), sequence (P11473 whole entry, looked up): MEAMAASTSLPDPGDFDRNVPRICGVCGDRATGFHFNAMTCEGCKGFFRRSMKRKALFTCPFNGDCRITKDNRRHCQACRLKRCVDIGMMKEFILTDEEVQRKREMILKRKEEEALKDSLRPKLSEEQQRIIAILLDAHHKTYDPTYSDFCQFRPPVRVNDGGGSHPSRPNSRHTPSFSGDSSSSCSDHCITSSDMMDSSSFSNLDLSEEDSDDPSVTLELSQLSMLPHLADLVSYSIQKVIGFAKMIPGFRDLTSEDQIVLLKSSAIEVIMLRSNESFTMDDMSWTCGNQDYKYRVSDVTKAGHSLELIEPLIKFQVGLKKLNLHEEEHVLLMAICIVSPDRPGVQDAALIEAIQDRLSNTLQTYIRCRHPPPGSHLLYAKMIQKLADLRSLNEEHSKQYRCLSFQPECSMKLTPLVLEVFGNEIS

NC(=O)NC(=O)Cc1ccccc1
not listed: [9] | [10]
inactive: all other assays above

CC(C)COC(=O)CC(C(=O)OCC(C)C)S(=O)(=O)O (stereo not drawn)
inactive: [1] | [2] | [7] | [8]

CC(=O)OC[C@H]1O[C@@H](OC(C)=O)[C@H](OC(C)=O)[C@@H]1OC(C)=O
not listed: [2]
inactive: all other assays above

CCCCCCCCCCCCOC(C)=O
inactive: [1] | [2] | [9] | [6] | [8]

CCC(O)C(C)(C)C (stereo not drawn)
inactive: [1] | [2] | [9] | [5] | [6] | [8]

CC(=O)OC(C(=O)c1ccccc1)c1ccccc1 (stereo not drawn)
not listed: [7] | [9] | [10]
inactive: all other assays above

O=C(O)CCNC(=O)c1ccccc1
inactive: [1] | [2] | [9] | [6]

CCCCC(CC)CNC(=O)CC(C)OC(=O)CCC(=O)O (stereo not drawn)
not listed: [2]
inactive: all other assays above

CC(=O)OCC(=O)[C@@]1(O)[C@H](OC(C)=O)C[C@H]2[C@@H]3CCC4=CC(=O)C=C[C@]4(C)[C@@]3(F)[C@@H](O)C[C@@]21C
not listed: [2] | [10]
inactive: all other assays above

CC(C)COC(=O)COc1ccc(Cl)cc1Cl
not listed: [2]
inactive: all other assays above

CN[C@@H]1[C@@H](O)[C@@H](O[C@@H]2[C@H](O)[C@H](O[C@H]3OC(CN)=CC[C@H]3N)[C@@H](N)C[C@H]2N)OCC1(C)O (stereo partly drawn)
inactive: [1] | [2] | [9] | [6] | [10] | [8]

CC(C)(C)NCCO
not listed: [3] | [4] | [5]
inactive: all other assays above

O=C(O)/C=C/c1ccccc1
not listed: [9]
inactive: all other assays above

NS(=O)(=O)c1ccccc1OC(F)(F)F
not listed: [4] | [9]
inactive: all other assays above

COc1ccc(N=Nc2cc(C)c(N=Nc3ccc(S(=O)(=O)O)cc3)cc2OC)cc1
inactive: [1] | [2] | [4] | [6] | [10] | [8]

C[N+](C)(C)CC(O)CCl (stereo not drawn)
not listed: [3] | [5] | [9]
inactive: all other assays above

O=C1CC[C@H](C(=O)N2CCCCC2)N1
inactive: [1] | [2] | [4] | [6] | [8]

CCC(=O)OCCC(C)CCC=C(C)C (stereo not drawn)
inactive: [1] | [2] | [4] | [6] | [7]

COc1cc2c3cc1Oc1cc(ccc1O)C[C@@H]1c4c(cc(OC)c(O)c4Oc4ccc(cc4)C[C@@H]3N(C)CC2)CC[N+]1(C)C
not listed: [3] | [4] | [6]
inactive: all other assays above

COc1ccc(OC)c(NC(=O)CC(C)=O)c1
inactive: [1] | [2] | [6] | [7] | [10] | [8]

CCS(=O)(=O)CCn1c([N+](=O)[O-])cnc1C
not listed: [3] | [5] | [9]
inactive: all other assays above

C=C(C)C(=O)OC1CC(C)CC(C)(C)C1 (stereo not drawn)
not listed: [2] | [10]
inactive: all other assays above

O=[Si]=O
not listed: [3] | [4] | [5]
inactive: all other assays above

CCCCCN(CCCOC)C(=O)C(CCC(=O)O)NC(=O)c1ccc(Cl)c(Cl)c1 (stereo not drawn)
inactive: [1] | [2] | [9] | [7] | [10] | [8]

C=CCOCC(CO)(COCC=C)COCC=C
inactive: [1] | [2] | [9] | [7] | [10] | [8]

Oc1ccccc1Cc1ccccc1O
inactive: [1] | [2] | [4] | [6] | [7]

CC(=O)/C=C/c1ccco1
not listed: [1] | [10]
inactive: all other assays above

CCCCCCCCCCCCC
inactive: [1] | [3] | [5] | [6] | [7] | [8]

C=C(C)C(=O)OC
inactive: [2] | [9] | [3] | [4] | [6] | [8]

CN(C)CCOCCN(C)CCO
inactive: [1] | [9] | [6] | [7] | [8]

COc1cccc2sc(N)nc12
not listed: [1] | [5] | [6]
inactive: all other assays above

CCCCCCCCCOCC1CO1 (stereo not drawn)
inactive: [1] | [9] | [6] | [7] | [10] | [8]

CCCCC(CC)COC(=O)c1ccccc1 (stereo not drawn)
inactive: [1] | [9] | [4] | [6] | [10] | [8]
